Measured values taken from PubChem BioAssay (NCI).
This is part of a sample that, as a whole, favours compounds with a hit. Of some 83,000 tested, about 20% had one in any assay.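 Method: cells in 96-well plates; compound added at one concentration; 48 h incubation; percent growth measured; values under 10 scored active.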 Activity calls are given as the source filed them.

Experiments:
Assay in all cases: NCI-60 one-dose screen, 48 h (100 = growth as untreated, 0 = no growth, -100 = all killed)
Conditions in all cases: 10 µM unless noted
T-47D breast = test system: T-47D breast
BT-549 breast = test system: BT-549 breast
MDA-MB-435 melanoma = test system: MDA-MB-435 melanoma
SW-620 colon = test system: SW-620 colon
MCF7 breast = test system: MCF7 breast
HCT-116 colon = test system: HCT-116 colon
HCC-2998 colon = test system: HCC-2998 colon
KM12 colon = test system: KM12 colon

Measured: growth

C[C@H]1[C@H](C)CC[C@]2(CO)CC[C@]3(C)C(=CC[C@@H]4[C@@]5(C)CCCNC(C)(C)[C@@H]5CC[C@]43C)[C@H]12
active: T-47D breast 1.1% | BT-549 breast -66% | MDA-MB-435 melanoma -73.9% | SW-620 colon -69.6% | MCF7 breast -29.4% | HCT-116 colon -94.7% | HCC-2998 colon -38.7% | KM12 colon 0.124%

CCN(CC)CCSCCCNc1c(C)cnc2cc(Cl)ccc12
inactive: T-47D breast 96.5% | BT-549 breast 85.6% | MDA-MB-435 melanoma 85.1% | SW-620 colon 88.3% | MCF7 breast 79.4% | HCT-116 colon 52.9% | HCC-2998 colon 91% | KM12 colon 91.6%

CCCCCCCC(=O)Nc1nc2[nH]c(CN3CCN(Cc4cccc(I)c4)CC3)c(CN3CCN(Cc4cccc(I)c4)CC3)c2c(=O)[nH]1
active: T-47D breast -62% | BT-549 breast -4.02% | MDA-MB-435 melanoma -75.8% | SW-620 colon -73.7% | MCF7 breast -93.6% | HCT-116 colon -100% | HCC-2998 colon -94.6% | KM12 colon -80.5%

Cc1c2c(cc[n+]1Cc1ccccc1)c1ccc(OCC3CCCCC3)cc1n2CC1CCCCC1
active: T-47D breast -74.1% | BT-549 breast -91% | MDA-MB-435 melanoma -84.9% | SW-620 colon -96.6% | MCF7 breast -92.3% | HCT-116 colon -98.3% | HCC-2998 colon -93.2% | KM12 colon -99.9%

Clc1cc(Cl)cc(N2N=C(c3cccc(Nc4ccncc4)c3)CC2c2ccc3c(c2)OCO3)c1 (centres undefined)
inactive: T-47D breast 63.4% | BT-549 breast 93.8% | HCT-116 colon 65.3%
active: MDA-MB-435 melanoma -85.4% | SW-620 colon -84.1% | MCF7 breast -19.3% | HCC-2998 colon -40.8% | KM12 colon -51.6%

CN1CCN(c2cnc(C(=O)Nc3cc(F)cc4cccnc34)cn2)CC1
inactive: T-47D breast 28.5% | BT-549 breast 62.2% | MDA-MB-435 melanoma 74.5% | SW-620 colon 39.6% | HCC-2998 colon 93% | KM12 colon 95%
active: MCF7 breast 9.71% | HCT-116 colon 9.87%

Cc1cc(Nc2cccc(C(F)(F)F)c2)n2c(nc3ccccc32)c1C#N
inactive: BT-549 breast 19.4% | MDA-MB-435 melanoma 45.5% | SW-620 colon 23.8% | MCF7 breast 36.3% | HCT-116 colon 39.6% | HCC-2998 colon 46.3% | KM12 colon 20.9%
active: T-47D breast 8.68%

S=c1[nH]cccc1-c1nnc2n1Nc1nc3ccccc3cc1CS2
inactive: T-47D breast 95.4% | BT-549 breast 100% | MDA-MB-435 melanoma 106% | SW-620 colon 99.4% | MCF7 breast 103% | HCT-116 colon 94.9% | HCC-2998 colon 98.5% | KM12 colon 109%

O=C(Nc1ccc2ncnc(Nc3ccc(Oc4cccc(F)c4)c(Cl)c3)c2c1)c1ccc(CNCCO)cc1
active: MDA-MB-435 melanoma -86.3% | SW-620 colon -74% | MCF7 breast -67.2% | HCT-116 colon -46.5% | HCC-2998 colon -8.44%
inactive: T-47D breast 42.6% | BT-549 breast 85.5% | KM12 colon 12.9%

O=C(CCN1CCCC1)Nc1ccc2c(Nc3ccccc3)c3ccccc3nc2c1
inactive: T-47D breast 18.6% | BT-549 breast 41% | KM12 colon 16.1%
active: MDA-MB-435 melanoma -93.5% | SW-620 colon -27.9% | MCF7 breast -13.5% | HCT-116 colon -45.4% | HCC-2998 colon -74.1%

C[C@]12C[C@H]1CC[C@]1(C)[C@@H]2CC[C@@]23C[C@H](CC[C@H]21)[C@@](O)(CO)C3
inactive: T-47D breast 90.7% | BT-549 breast 77% | MDA-MB-435 melanoma 59.1% | SW-620 colon 109% | MCF7 breast 97.8% | HCC-2998 colon 103% | KM12 colon 96.5%
active: HCT-116 colon -71.4%

Cc1ccc(/C=C/C(=O)c2ccc(N)cc2)c(C)c1
active: SW-620 colon -69.1%
inactive: T-47D breast 101% | BT-549 breast 89.6% | MDA-MB-435 melanoma 77% | MCF7 breast 35% | HCT-116 colon 35.8% | HCC-2998 colon 106% | KM12 colon 63.3%

CC(=O)OCC(=O)C1(O)C(C)CC2C3C=C(C)C4=Cc5c(cnn5-c5ccccc5)CC4(C)C3C(O)CC21C (centres undefined)
active: SW-620 colon -30% | HCT-116 colon 3.77% | KM12 colon -28.7%
inactive: T-47D breast 40.4% | BT-549 breast 21.5% | MDA-MB-435 melanoma 33.7% | MCF7 breast 12.8% | HCC-2998 colon 13.5%

CC(Oc1ccc(C(=O)NS(=O)(=O)C(C)(C)C)cc1C(F)(F)F)c1ccc(Oc2ccccc2)cn1 (centres undefined)
inactive: T-47D breast 60.5% | BT-549 breast 67.2% | SW-620 colon 58.4% | MCF7 breast 38.9% | HCT-116 colon 60.1% | HCC-2998 colon 86.9% | KM12 colon 52.7%
active: MDA-MB-435 melanoma -4.12%

FC(F)(F)c1cccc(Oc2ccc(Nc3ncnc4ccc(OCCCN5CCOCC5)cc34)cc2Cl)c1
inactive: T-47D breast 32.7% | BT-549 breast 78.9% | MDA-MB-435 melanoma 43.2% | SW-620 colon 31.7% | MCF7 breast 28.7% | HCT-116 colon 28% | HCC-2998 colon 29.3% | KM12 colon 17.1%

Cc1cc(C)n(Nc2nc3ccccc3[nH]c2=O)c(=O)c1C#N
inactive: T-47D breast 86% | BT-549 breast 106% | MDA-MB-435 melanoma 103% | SW-620 colon 98.5% | MCF7 breast 82.6% | HCT-116 colon 96.1% | HCC-2998 colon 103% | KM12 colon 92.9%

CCC(C)C(N)C(=O)NNc1n[nH]c(=S)n1N (centres undefined)
inactive: T-47D breast 104% | BT-549 breast 104% | MDA-MB-435 melanoma 103% | SW-620 colon 96.9% | MCF7 breast 96.9% | HCT-116 colon 108% | HCC-2998 colon 106% | KM12 colon 104%

COc1ccc(-c2cnc(N)nc2-c2ccc(OC)cc2O)cc1
inactive: T-47D breast 93.7% | BT-549 breast 115% | MDA-MB-435 melanoma 101% | SW-620 colon 95.7% | MCF7 breast 95.4% | HCT-116 colon 80.4% | HCC-2998 colon 103% | KM12 colon 45.5%

O=C1C(=O)c2c(nc3ncccn23)-c2ccccc21
active: T-47D breast -48.5% | BT-549 breast -94% | MDA-MB-435 melanoma -93.8% | SW-620 colon -60.6% | MCF7 breast -53.8% | HCT-116 colon -79% | HCC-2998 colon -92.7% | KM12 colon -62.6%

Clc1ccc(C2CC(c3cccc(Nc4ccncc4)c3)=NN2c2ccccc2)cc1 (centres undefined)
inactive: T-47D breast 58.6%
active: BT-549 breast -75.9% | MDA-MB-435 melanoma -46.1% | SW-620 colon -79.8% | MCF7 breast 4.93% | HCT-116 colon -79.6% | HCC-2998 colon -31.5% | KM12 colon -7.31%

CC(=O)OC1CCC2(C)C(CCC3C4CC=C(C(C)=O)C4(C)OC(=O)CC32)C1 (centres undefined)
active: SW-620 colon -48.7% | HCT-116 colon -98.9%
inactive: T-47D breast 17.4% | BT-549 breast 28.8% | MDA-MB-435 melanoma 20.4% | MCF7 breast 11.2% | HCC-2998 colon 73.8% | KM12 colon 81.6%

O=C1Nc2c(ccc(Cl)c2Cl)/C1=C/c1ccc(F)cc1
inactive: T-47D breast 71.2% | BT-549 breast 99.8% | MDA-MB-435 melanoma 99.1% | SW-620 colon 96.4% | MCF7 breast 37.7% | HCT-116 colon 84.4% | HCC-2998 colon 58.1% | KM12 colon 85.2%

COc1cc2oc(-c3cccc(C(=O)Nc4ccc(Cl)cc4)c3)cc(=O)c2c(OC)c1OC
inactive: T-47D breast 24.2% | BT-549 breast 38.5% | MDA-MB-435 melanoma 37.5% | SW-620 colon 50.4% | MCF7 breast 17.2% | HCT-116 colon 15.3% | HCC-2998 colon 22.6% | KM12 colon 26.3%

Clc1ccc(N2N=C(c3cccc(Nc4ccncc4)c3)CC2c2ccccc2)cc1 (centres undefined)
inactive: T-47D breast 96.9% | BT-549 breast 92.9% | MDA-MB-435 melanoma 67.5% | SW-620 colon 86.2% | MCF7 breast 76.2% | HCC-2998 colon 97% | KM12 colon 90.4%
active: HCT-116 colon -78.7%

Brc1ccc(C2CC(c3cccc(Nc4ccncc4)c3)=NN2c2ccccc2)cc1 (centres undefined)
inactive: T-47D breast 87.8% | BT-549 breast 84% | MDA-MB-435 melanoma 70.5% | MCF7 breast 24.5% | HCT-116 colon 77.4% | HCC-2998 colon 19.2% | KM12 colon 46.9%
active: SW-620 colon -33.1%

Cc1ccc(C2C3CC4CCCCC4N3[C@@]3(C(=O)Nc4cc(Cl)ccc43)C2C(=O)c2nc3ccccc3[nH]2)cc1 (some centres undefined)
inactive: T-47D breast 27.4% | BT-549 breast 52.8% | MDA-MB-435 melanoma 26.5% | SW-620 colon 29.8% | MCF7 breast 13.8% | HCT-116 colon 19.5% | HCC-2998 colon 38.4% | KM12 colon 38%

C[C@]12CCc3nc(Nc4cccc(O)c4)sc3C1=CC[C@@H]1[C@@H]2CC[C@]2(C)/C(=N\NC(N)=S)CC[C@@H]12
active: BT-549 breast 7.62% | MDA-MB-435 melanoma 5.53% | SW-620 colon -50% | MCF7 breast -39.3% | HCT-116 colon -61.8%
inactive: T-47D breast 19.5% | HCC-2998 colon 65.3% | KM12 colon 13.5%

COc1ccc(-c2nc(SCC(C)C)nc(N/N=C(/C)c3ccc(OC)c(OC)c3)c2C#N)cc1
inactive: T-47D breast 54.7% | BT-549 breast 97.8% | MDA-MB-435 melanoma 87.9% | SW-620 colon 84.4% | MCF7 breast 80.6% | HCT-116 colon 96.6% | HCC-2998 colon 92.4% | KM12 colon 74%
